# Records with an inconclusive call do not appear. Activity calls are given as the source filed them. The calls were made as follows: active = hit-call score of the fitted dose curve at least 0.9, where 1 is the maximum; inconclusive = response in the unintended direction; inactive = score below 0.9.
# Biological target: Retinoic acid receptor RXR-alpha (Homo sapiens) (UniProt P19793)
# Assay: OT_NURR1_NURR1RXRa_1440: Odyssey Thera (OT) 24-hour HEK293T Protein Complementation Assay for Nurr1/retinoid X receptor (RXR) (AID 2283386)
# Outline: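 Interaction of Nurr1 with RXRα brings fused reporter fragments together in human HEK293T cells, restoring a functional reporter. Fluorescence intensity is measured 24 h after chemical treatment, and values are analysed in the positive direction against DMSO.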
# Retinoic acid receptor RXR-alpha (Homo sapiens), sequence (P19793 whole entry, looked up): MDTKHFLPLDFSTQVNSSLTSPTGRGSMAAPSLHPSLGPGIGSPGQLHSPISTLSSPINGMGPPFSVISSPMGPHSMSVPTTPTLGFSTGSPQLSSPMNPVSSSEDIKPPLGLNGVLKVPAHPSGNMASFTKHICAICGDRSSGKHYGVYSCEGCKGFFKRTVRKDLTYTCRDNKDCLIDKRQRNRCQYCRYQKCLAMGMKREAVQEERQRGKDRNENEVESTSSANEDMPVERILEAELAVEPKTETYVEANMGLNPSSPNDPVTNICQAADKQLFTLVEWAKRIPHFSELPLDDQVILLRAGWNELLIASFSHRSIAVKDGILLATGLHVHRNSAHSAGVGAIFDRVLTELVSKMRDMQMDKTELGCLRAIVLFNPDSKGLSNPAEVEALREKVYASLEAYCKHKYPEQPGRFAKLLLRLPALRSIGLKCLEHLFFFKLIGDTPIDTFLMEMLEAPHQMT
Structure (SMILES),outcome,AC50
CC(C)C1=CC2=CC[C@@H]3[C@](C)(CCC[C@@]3(C)C(=O)O)[C@H]2CC1,inactive,
CCCCC/C=C\C/C=C\CCCCCCCC(=O)OC,,50 µM (active)
CCCCCCCCCCCCCOP(=O)(O)O,inactive,
O=S1(=O)OC(c2ccc(O)cc2)(c2ccc(O)cc2)c2ccccc21,inactive,
CN(C)c1ccc(N=Nc2ccccc2C(=O)O)cc1,inactive,
CC(=O)[C@H]1[C@H](C#N)C[C@H]2[C@@H]3CC=C4C[C@@H](O)CC[C@]4(C)[C@H]3CC[C@@]21C,inactive,
NC(CO)(CO)CO,inactive,
CN(C)c1ccc(C(=N)c2ccc(N(C)C)cc2)cc1,,26.7 µM (active)
O=C(O)CCCC[C@@H]1SC[C@@H]2NC(=O)N[C@@H]21,inactive,

# Biological target: Peroxisome proliferator-activated receptor gamma (Homo sapiens) (UniProt P37231)
# Sequence (P37231 whole entry, looked up): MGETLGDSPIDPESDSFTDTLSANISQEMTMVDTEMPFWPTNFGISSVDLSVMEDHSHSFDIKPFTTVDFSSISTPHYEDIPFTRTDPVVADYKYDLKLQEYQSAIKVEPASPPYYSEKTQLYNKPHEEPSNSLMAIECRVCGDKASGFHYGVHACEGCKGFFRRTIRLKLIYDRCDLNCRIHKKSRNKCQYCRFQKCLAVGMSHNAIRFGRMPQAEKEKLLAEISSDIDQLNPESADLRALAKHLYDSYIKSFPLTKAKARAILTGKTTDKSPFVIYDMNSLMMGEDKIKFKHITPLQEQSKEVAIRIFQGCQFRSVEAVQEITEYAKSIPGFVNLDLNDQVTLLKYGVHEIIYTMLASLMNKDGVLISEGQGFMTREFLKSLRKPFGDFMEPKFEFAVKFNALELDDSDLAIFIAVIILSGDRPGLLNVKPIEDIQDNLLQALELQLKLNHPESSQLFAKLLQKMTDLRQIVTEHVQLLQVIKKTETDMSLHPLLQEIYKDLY
# Assay: OT_PPARg_PPARgSRC1_0480: Odyssey Thera (OT) 8-hour Protein-Complementation Assay for Peroxisome Proliferator-activated Receptor Gamma / SRC-1 Co-activator (AID 2283387)
# Outline: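 Protein-fragment complementation of split Venus YFP reports PPARg/SRC-1 interaction in HEK293T (transfected 48 h before treatment), exposed 8 h. Readout: N/C fluorescence ratio at 488 nm from imaging, Draq5 for segmentation, positive fit relative to DMSO.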
row,Structure (SMILES),outcome
1,CCCCC/C=C\C/C=C\CCCCCCCC(=O)OC,inactive
2,CCCCCCCCCCCCCOP(=O)(O)O,inactive
3,CC(=O)[C@H]1[C@H](C#N)C[C@H]2[C@@H]3CC=C4C[C@@H](O)CC[C@]4(C)[C@H]3CC[C@@]21C,inactive
4,O=C(O)CCCC[C@@H]1SC[C@@H]2NC(=O)N[C@@H]21,inactive

# Biological target: Peroxisome proliferator-activated receptor gamma (Homo sapiens) (UniProt P37231)
# Assay: OT_PPARg_PPARgSRC1_1440: Odyssey Thera (OT) 24-hour Protein-Complementation Assay for Peroxisome Proliferator-activated Receptor Gamma/ SRC-1 Co-activator (AID 2283388)
# Outline: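 HEK293T cells transiently transfected with PPARg and SRC-1 fused via (Gly4Ser)2 linker to split Venus YFP fragments (IFP1/IFP2) were dosed 24 h; fixed, Draq5-stained, imaged at 488/635 nm; nuclear/cytoplasmic fluorescence ratio scored versus DMSO baseline, gain-of-signal.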
Structure (SMILES),outcome,AC50
CC(C)C1=CC2=CC[C@@H]3[C@](C)(CCC[C@@]3(C)C(=O)O)[C@H]2CC1,inactive,
CCCCC/C=C\C/C=C\CCCCCCCC(=O)OC,inactive,
CCCCCCCCCCCCCOP(=O)(O)O,inactive,
CC/C=C\C/C=C\C/C=C\CCCCCCCC(=O)O,inactive,
O=S1(=O)OC(c2ccc(O)cc2)(c2ccc(O)cc2)c2ccccc21,inactive,
CN(C)c1ccc(N=Nc2ccccc2C(=O)O)cc1,inactive,
CC(=O)OC(C)C,inactive,
CC(=O)[C@H]1[C@H](C#N)C[C@H]2[C@@H]3CC=C4C[C@@H](O)CC[C@]4(C)[C@H]3CC[C@@]21C,inactive,
CCCCCCCC/C=C\CCCCCCCC(=O)O,inactive,
NC(CO)(CO)CO,inactive,
CN(C)c1ccc(C(=N)c2ccc(N(C)C)cc2)cc1,,28.7 µM (active)
O=C(O)CCCC[C@@H]1SC[C@@H]2NC(=O)N[C@@H]21,inactive,
